{
  "source": "the supplement of paper PMC4022240",
  "experiment_in_all_cases": "peptide microarray binding signal (635 nm), min-max normalized on array (fraction of array maximum); higher = stronger binding",
  "conditions_in_all_cases": "peptide region: H3 1-13",
  "key": {"[1]": {"target": "T1, HaloTag-ATRX ADD domain (163-292)", "T1 chain": "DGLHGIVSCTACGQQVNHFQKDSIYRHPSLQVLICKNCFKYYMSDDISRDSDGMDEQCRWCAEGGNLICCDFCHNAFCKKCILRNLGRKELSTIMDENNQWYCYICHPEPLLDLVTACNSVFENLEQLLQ", "method": "(§1)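 Histone 13-mer peptides were synthesized as cellulose conjugates with a C-terminal 20-atom PEG linker and printed in triplicate on nitrocellulose. The sequence given is the unmodified backbone; PTMs (Kme1/2/3, Kac, Sph/Tph, Rme/Rme2a/Rme2s, Rcit) are listed in the label and the 'peptide modifications' condition. Slides were probed at 4 °C for 1 h with biotin-labelled (HQ)5-HaloTag reader fusions (ATRX-ADD, ING2-PHD) then streptavidin-Alexa647, or with rabbit histone antibodies then anti-rabbit Alexa647. The mean 635 nm signal of the triplicate spots was scaled 0-1 between the lowest and highest values on each array.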"}, "[2]": {"target": "HaloTag-ING2 PHD (mouse Ing2 200-280)", "method": "as §1"}, "[3]": {"target": "anti-H3K4me3 antibody ab8580", "method": "as §1"}, "[4]": {"target": "anti-H3K9me3 antibody ab8898", "method": "as §1"}, "[5]": {"conditions": "peptide modifications: H3R8me2a H3K9me1, binder concentration: 1:2,000 dilution"}, "[6]": {"conditions": "peptide modifications: H3R8me2a H3K9me1, binder concentration: 1:10,000 dilution"}, "[7]": {"conditions": "peptide modifications: H3R8me2s H3K9me1, binder concentration: 1:2,000 dilution"}, "[8]": {"conditions": "peptide modifications: H3R8me2s H3K9me1, binder concentration: 1:10,000 dilution"}, "[9]": {"conditions": "peptide modifications: H3T3ph H3K4me1, binder concentration: 1:2,000 dilution"}, "[10]": {"conditions": "peptide modifications: H3T3ph H3K4me1, binder concentration: 1:10,000 dilution"}, "[11]": {"conditions": "peptide modifications: H3R8me2s H3K9me3, binder concentration: 1:2,000 dilution"}, "[12]": {"conditions": "peptide modifications: H3R8me2s H3K9me3, binder concentration: 1:10,000 dilution"}, "[13]": {"conditions": "peptide modifications: H3R8me1 H3K9me1, binder concentration: 1:2,000 dilution"}, "[14]": {"conditions": "peptide modifications: H3R8me1 H3K9me1, binder concentration: 1:10,000 dilution"}},
  "note": "± gives the standard deviation.",
  "data": [
    {"binder": "ARTKQTARKSTGG", "note": "[H3 1-13 A R T K Q T A Rme2a Kme S T G G]", "values": [
      {"measurement": "peptide microarray binding signal", "setting": "[1]; peptide modifications: H3R8me2a H3K9me1, binder concentration: 50 nM", "result": "0.0352 ± 0.0011"},
      {"measurement": "peptide microarray binding signal", "setting": "[1]; peptide modifications: H3R8me2a H3K9me1, binder concentration: 500 nM", "result": "0.0882 ± 0.0059"},
      {"measurement": "peptide microarray binding signal", "setting": "[2]; peptide modifications: H3R8me2a H3K9me1, binder concentration: 10 nM", "result": "0.033 ± 0.0066"},
      {"measurement": "peptide microarray binding signal", "setting": "[2]; peptide modifications: H3R8me2a H3K9me1, binder concentration: 100 nM", "result": "0.0721 ± 0.0073"},
      {"measurement": "peptide microarray binding signal", "setting": "[3]; [5]", "result": "0.00366 ± 0.00063"},
      {"measurement": "peptide microarray binding signal", "setting": "[3]; [6]", "result": "0.00114 ± 3e-05"},
      {"measurement": "peptide microarray binding signal", "setting": "[4]; [5]", "result": "0.00186 ± 0.00023"},
      {"measurement": "peptide microarray binding signal", "setting": "[4]; [6]", "result": "0.00208 ± 7.7e-05"}
    ]},
    {"binder": "ARTKQTARKSTGG", "note": "[H3 1-13 A R T K Q T A Rme2s Kme S T G G]", "values": [
      {"measurement": "peptide microarray binding signal", "setting": "[1]; peptide modifications: H3R8me2s H3K9me1, binder concentration: 50 nM", "result": "0.0145 ± 0.00064"},
      {"measurement": "peptide microarray binding signal", "setting": "[1]; peptide modifications: H3R8me2s H3K9me1, binder concentration: 500 nM", "result": "0.0339 ± 0.0019"},
      {"measurement": "peptide microarray binding signal", "setting": "[2]; peptide modifications: H3R8me2s H3K9me1, binder concentration: 10 nM", "result": "0.0365 ± 0.0046"},
      {"measurement": "peptide microarray binding signal", "setting": "[2]; peptide modifications: H3R8me2s H3K9me1, binder concentration: 100 nM", "result": "0.0547 ± 0.007"},
      {"measurement": "peptide microarray binding signal", "setting": "[3]; [7]", "result": "0.0103 ± 0.0015"},
      {"measurement": "peptide microarray binding signal", "setting": "[3]; [8]", "result": "0.0069 ± 0.0003"},
      {"measurement": "peptide microarray binding signal", "setting": "[4]; [7]", "result": "0.00578 ± 0.0013"},
      {"measurement": "peptide microarray binding signal", "setting": "[4]; [8]", "result": "0.00588 ± 0.00043"}
    ]},
    {"binder": "ARTKQTARKSTGG", "note": "[H3 1-13 A R Tph Kme Q T A R K S T G G]", "values": [
      {"measurement": "peptide microarray binding signal", "setting": "[1]; peptide modifications: H3T3ph H3K4me1, binder concentration: 50 nM", "result": "0.00492 ± 0.00024"},
      {"measurement": "peptide microarray binding signal", "setting": "[1]; peptide modifications: H3T3ph H3K4me1, binder concentration: 500 nM", "result": "0.0238 ± 0.013"},
      {"measurement": "peptide microarray binding signal", "setting": "[2]; peptide modifications: H3T3ph H3K4me1, binder concentration: 10 nM", "result": "0.00376 ± 0.00014"},
      {"measurement": "peptide microarray binding signal", "setting": "[2]; peptide modifications: H3T3ph H3K4me1, binder concentration: 100 nM", "result": "0.021 ± 0.002"},
      {"measurement": "peptide microarray binding signal", "setting": "[3]; [9]", "result": "0.021 ± 0.0064"},
      {"measurement": "peptide microarray binding signal", "setting": "[3]; [10]", "result": "0.00765 ± 0.0012"},
      {"measurement": "peptide microarray binding signal", "setting": "[4]; [9]", "result": "0.00298 ± 0.00034"},
      {"measurement": "peptide microarray binding signal", "setting": "[4]; [10]", "result": "0.0015 ± 5.1e-05"}
    ]},
    {"binder": "ARTKQTARKSTGG", "note": "[H3 1-13 A R T K Q T A Rme2s Kme3 S T G G]", "values": [
      {"measurement": "peptide microarray binding signal", "setting": "[1]; peptide modifications: H3R8me2s H3K9me3, binder concentration: 50 nM", "result": "0.0211 ± 0.0011"},
      {"measurement": "peptide microarray binding signal", "setting": "[1]; peptide modifications: H3R8me2s H3K9me3, binder concentration: 500 nM", "result": "0.0455 ± 0.0027"},
      {"measurement": "peptide microarray binding signal", "setting": "[2]; peptide modifications: H3R8me2s H3K9me3, binder concentration: 10 nM", "result": "0.0394 ± 0.0041"},
      {"measurement": "peptide microarray binding signal", "setting": "[2]; peptide modifications: H3R8me2s H3K9me3, binder concentration: 100 nM", "result": "0.0568 ± 0.0048"},
      {"measurement": "peptide microarray binding signal", "setting": "[3]; [11]", "result": "0.0739 ± 0.0089"},
      {"measurement": "peptide microarray binding signal", "setting": "[3]; [12]", "result": "0.0587 ± 0.011"},
      {"measurement": "peptide microarray binding signal", "setting": "[4]; [11]", "result": "0.468 ± 0.023"},
      {"measurement": "peptide microarray binding signal", "setting": "[4]; [12]", "result": "0.396 ± 0.02"}
    ]},
    {"binder": "ARTKQTARKSTGG", "note": "[H3 1-13 A R T K Q T A Rme Kme S T G G]", "values": [
      {"measurement": "peptide microarray binding signal", "setting": "[1]; peptide modifications: H3R8me1 H3K9me1, binder concentration: 50 nM", "result": "0.0189 ± 0.0012"},
      {"measurement": "peptide microarray binding signal", "setting": "[1]; peptide modifications: H3R8me1 H3K9me1, binder concentration: 500 nM", "result": "0.0502 ± 0.0023"},
      {"measurement": "peptide microarray binding signal", "setting": "[2]; peptide modifications: H3R8me1 H3K9me1, binder concentration: 10 nM", "result": "0.0183 ± 0.0025"},
      {"measurement": "peptide microarray binding signal", "setting": "[2]; peptide modifications: H3R8me1 H3K9me1, binder concentration: 100 nM", "result": "0.0398 ± 0.0084"},
      {"measurement": "peptide microarray binding signal", "setting": "[3]; [13]", "result": "0.00206 ± 9e-05"},
      {"measurement": "peptide microarray binding signal", "setting": "[3]; [14]", "result": "0.00108 ± 5e-05"},
      {"measurement": "peptide microarray binding signal", "setting": "[4]; [13]", "result": "0.00319 ± 0.00084"},
      {"measurement": "peptide microarray binding signal", "setting": "[4]; [14]", "result": "0.00202 ± 3.2e-05"}
    ]}
  ]
}
